Our source for the Potency values is PubChem BioAssay (NCATS).

Results filed as inconclusive are left out. The source made the active and inactive calls. Calls come from the whole dose curve; as a rule, active = well fitted curve in the direction sought with a large enough effect; inconclusive = small, poorly fitted or top-dose-only effect, or another doubt; inactive = no such curve, though single readings can be large; an effect the other way counts as inactive or inconclusive.

Test [1] is described as follows: qHTS of pediatric cancer cell lines to identify multiple opportunities for drug repurposing: Primary screen for DAOY cells (AID 1347090). Note: nearly all actives have a fitted effect of over 55% in size. Note: potency is the fitted concentration of half-maximal effect. The gist of the method:
(§1)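 Viability measured as metabolically active cells via CellTiter-Glo luminescence following 48 hours of compound exposure, 11-point dilutions in confirmatory testing. 500-1,000 cells/well plated 5 hours before dosing; controls were DMSO and 2.3 µM bortezomib.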

Test [2] is described as follows: qHTS of pediatric cancer cell lines to identify multiple opportunities for drug repurposing: Primary screen for SJ-GBM2 cells (AID 1347091). Note: potency is the fitted concentration of half-maximal effect. Put shortly:
as §1
(In general: qHTS replaces the single test concentration by a dilution series.)

Test [3] is described as follows: qHTS of pediatric cancer cell lines to identify multiple opportunities for drug repurposing: Primary screen for A673 cells (AID 1347092). Note: nearly all actives have a fitted effect of over 45% in size. Note: potency is the fitted concentration of half-maximal effect. Put shortly:
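48 h compound exposure, A673, 500-1,000 cells/well, 37 degrees C/5% CO2. MIPE: 11-point, 0.78 nM-46 µM; NPC: 8-point, 0.59 nM-46 µM (final). Readout CellTiter-Glo luminescence after 15 min RT.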

A short description of test [4]: qHTS of pediatric cancer cell lines to identify multiple opportunities for drug repurposing: Primary screen for SK-N-MC cells (AID 1347093). Note: potency is the fitted concentration of half-maximal effect. Put shortly: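 Metabolically active cells were quantified by ATP-dependent luminescence (CellTiter-Glo, 15 min at room temperature) following 48 h treatment. Cells had been plated at 500-1,000 per well and settled for 5 h beforehand.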

The nature of test [5]: qHTS of pediatric cancer cell lines to identify multiple opportunities for drug repurposing: Primary screen for BT-37 cells (AID 1347094). Note: potency is the fitted concentration of half-maximal effect. The gist of the method:
(§2)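 Quantitative HTS format: each compound titrated (MIPE 11 points from 0.78 nM, NPC 8 points from 0.59 nM) onto cells plated 5 hours earlier. After 48 h at 37 degrees C, CellTiter-Glo luminescence was recorded.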

Test [6] can be described thus: qHTS of pediatric cancer cell lines to identify multiple opportunities for drug repurposing: Primary screen for U-2 OS cells (AID 1347096). Note: nearly all actives have a fitted effect of over 50% in size. Note: potency is the fitted concentration of half-maximal effect. Put shortly:
(§3)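 Viability after 48 h compound treatment at 37C, 500-1,000 cells/well, read as ATP luminescence with CellTiter-Glo. Primary screens used 11-point (MIPE, 0.78 nM-46 µM) or 8-point (NPC, 0.59 nM-46 µM) final concentrations; follow-up screens used 11-point dilutions.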

Test [7] can be described thus: qHTS of pediatric cancer cell lines to identify multiple opportunities for drug repurposing: Primary screen for Saos-2 cells (AID 1347097). Note: nearly all actives have a fitted effect of over 40% in size. Note: potency is the fitted concentration of half-maximal effect. Put shortly: as §2
Test [8] can be described thus: qHTS of pediatric cancer cell lines to identify multiple opportunities for drug repurposing: Primary screen for NB1643 cells (AID 1347099). Note: nearly all actives have a fitted effect of over 50% in size. Note: potency is the fitted concentration of half-maximal effect. Put shortly: as §2
Test [9] in a line: qHTS of pediatric cancer cell lines to identify multiple opportunities for drug repurposing: Primary screen for LAN-5 cells (AID 1347100). Note: potency is the fitted concentration of half-maximal effect. Put shortly:
as §3

Test [10] is described as follows: qHTS of pediatric cancer cell lines to identify multiple opportunities for drug repurposing: Primary screen for BT-12 cells (AID 1347101). Note: nearly all actives have a fitted effect of over 25% in size. Note: potency is the fitted concentration of half-maximal effect. The gist of the method:
(§4)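 Cells (500-1,000/well) rested 5 h, then received compounds for 48 h; metabolically active cells were measured by CellTiter-Glo luminescence. Final concentrations spanned up to 46 µM (MIPE, 11-point) or 0.59 nM-46 µM (NPC, 8-point) in primary screens, 11-point in follow-ups.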

A short description of test [11]: qHTS of pediatric cancer cell lines to identify multiple opportunities for drug repurposing: Primary screen for Rh18 cells (AID 1347102). Note: nearly all actives have a fitted effect of over 65% in size. Note: potency is the fitted concentration of half-maximal effect. Put shortly: as §3
A short description of test [12]: qHTS of pediatric cancer cell lines to identify multiple opportunities for drug repurposing: Primary screen for OHS-50 cells (AID 1347103). Note: nearly all actives have a fitted effect of over 40% in size. Note: potency is the fitted concentration of half-maximal effect. Put shortly:
as §4

Test [13] is described as follows: qHTS of pediatric cancer cell lines to identify multiple opportunities for drug repurposing: Primary screen for MG 63 (6-TG R) cells (AID 1347105). Note: nearly all actives have a fitted effect of over 50% in size. Note: potency is the fitted concentration of half-maximal effect. The gist of the method:
as §2

Test [14] in a line: qHTS of pediatric cancer cell lines to identify multiple opportunities for drug repurposing: Primary screen for control Hh wild type fibroblast cells (AID 1347106).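 Note: series mostly up to about 46 µM; a drop in luminescence marks cytotoxicity and a rise apparent proliferation; nearly all actives have a fitted effect of over 55% in size.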 Put shortly: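 Cells (500-1,000/well) in growth media were settled 5 h at 37 degrees C, then given compounds for 48 h. Viability was read as CellTiter-Glo luminescence. Primary runs used MIPE at 11 points (0.78 nM-46 µM) and NPC at 8 points (0.59 nM-46 µM); follow-ups used 11 points.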

Test [15] can be described thus: qHTS of pediatric cancer cell lines to identify multiple opportunities for drug repurposing: Primary screen for Rh30 cells (AID 1347107). Note: nearly all actives have a fitted effect of over 75% in size. Note: potency is the fitted concentration of half-maximal effect. Put shortly:
as §3

The nature of test [16]: qHTS of pediatric cancer cell lines to identify multiple opportunities for drug repurposing: Primary screen for NB-EBc1 cells (AID 1347095). Note: potency is the fitted concentration of half-maximal effect. Put shortly:
as §2

Test [17] in a line: qHTS of pediatric cancer cell lines to identify multiple opportunities for drug repurposing: Primary screen for SK-N-SH cells (AID 1347098). Note: nearly all actives have a fitted effect of over 65% in size. Note: potency is the fitted concentration of half-maximal effect. The gist of the method: as §4
Test [18] in a line: qHTS of pediatric cancer cell lines to identify multiple opportunities for drug repurposing: Primary screen for RD cells (AID 1347104). Note: nearly all actives have a fitted effect of over 55% in size. Note: potency is the fitted concentration of half-maximal effect. Put shortly: as §2
Test [19] can be described thus: qHTS of pediatric cancer cell lines to identify multiple opportunities for drug repurposing: Primary screen for Rh41 cells (AID 1347108). Note: nearly all actives have a fitted effect of over 70% in size. Note: potency is the fitted concentration of half-maximal effect. The gist of the method: as §2
Test [20] is described as follows: qHTS of pediatric cancer cell lines to identify multiple opportunities for drug repurposing: Confirmatory screen for NB1643 cells (AID 1347109). Note: potency is the fitted concentration of half-maximal effect; nearly all actives have a fitted effect of over 45% in size. The gist of the method: as §3

Turning to `C=C[C@@H]1CN2CCC1C[C@@H]2C(O)c1ccnc2ccc(OC)cc12` (stereo partly specified), the Potency result in test [1], in test [2], in test [3], in test [4], in test [5] and in test [6] was “inactive” each time. For the same compound, the Potency entry in test [7], in [8], in [9], in [10], in test [11] and in test [12] was “inactive” each time. The Potency entry in [13], in test [14] and in [15] was “inactive” each time.

Take `O[C@@H](COc1cccc2ncccc12)CN1CCN(C2c3ccccc3[C@@H]3[C@H](c4ccccc42)C3(F)F)CC1` (stereo partly specified): the Potency is 11.8 µM (active) in [1]; 3.35 µM (active) in [2]; 14.8 µM (active) in test [3]; 9.35 µM (active) in [4]; 4.73 µM (active) in test [16]; 15.2 µM (active) in test [17]. The Potency in [8] was 3.32 µM (active); in test [9], 4.73 µM (active); in test [10], 24.3 µM (active); in [12] it was 15.5 µM (active); in test [18], 18.7 µM (active); in [13], 29.6 µM (active). In addition, the Potency was 16.6 µM (active) in test [15] and 18.7 µM (active) in test [19]. Further, the Potency result in [14] is “inactive”.

For the compound `COc1cccc(OC)c1-c1cc(C(=O)NC2(C(=O)O)C3CC4CC(C3)CC2C4)nn1-c1ccnc2cc(Cl)ccc12` (stereo unspecified), the Potency result in test [1], in [3], in [5], in test [6], in test [7] and in test [9] was “inactive” in each case. Also, the Potency result in [10], in test [11], in test [12], in test [18], in test [13] and in test [14] was “inactive” in each case. The Potency entry in test [15] and in test [19] was “inactive” each time. In addition, the Potency in test [2] was 26.4 µM (active); in test [4], 18.7 µM (active).

On to `CC[C@]1(O)C[C@H]2CN(CCC3=c4ccccc4=N[C]3[C@@](C(=O)OC)(c3cc4c(cc3OC)N(C)[C@H]3[C@@](O)(C(N)=O)[C@H](O)[C@]5(CC)C=CCN6CC[C@]43[C@@H]65)C2)C1`, for which the Potency in test [1] is 0.469 µM (active); in [2] it was 0.001 µM (active); in test [3], 0.0148 µM (active); in [4], 0.0235 µM (active); in [5] it was 0.122 µM (active); in [16], 0.0296 µM (active). In addition, the Potency in [9] is 0.0166 µM (active); in test [10], 0.122 µM (active); in test [12], 0.0685 µM (active); in test [18], 0.0332 µM (active); in test [20] it was 0.104 µM (active). In addition, the Potency entry in test [15] is “inactive”.

`Cc1nc(NC(=O)N2CCC[C@@H]2C(N)=O)sc1-c1csc(C(C)(C)C)n1`: the Potency in [1] was 14.8 µM (active); in test [2] it was 4.18 µM (active); in test [3], 2.96 µM (active); in [4] it was 0.235 µM (active); in test [16] it was 4.69 µM (active); in test [17], 15.2 µM (active). The Potency in test [8] was 5.9 µM (active); in test [12] it was 1.72 µM (active); in test [18] it was 1.66 µM (active); in test [13] it was 5.9 µM (active); in test [15], 14.8 µM (active); in [19], 11.8 µM (active).

Consider `CC(=O)OCC(=O)[C@@]1(O)CC[C@H]2[C@@H]3CCC4=CC(=O)C=C[C@]4(C)[C@@H]3[C@@H](O)C[C@@]21C`, for which the Potency entry in test [1], in test [2], in test [3], in [4], in test [5] and in [6] was “inactive” each time. Besides, the Potency entry in test [7], in test [8], in test [9], in test [11], in test [18] and in [13] was “inactive” each time. Also, the Potency result in [14] and in test [15] was “inactive” throughout.

`CCCCCCOC(=O)N=C(N)c1ccc(NCc2nc3cc(C(=O)N(CCC(=O)OCC)c4ccccn4)ccc3n2C)cc1`: the Potency entry in test [1], in test [6], in [17], in test [13], in test [14] and in test [15] was “inactive” throughout. In addition, the Potency in test [2] was 18.7 µM (active); in test [3], 14.8 µM (active); in test [4], 29.6 µM (active).

In the case of `CC1(C)[C@H]2CC[C@]3(C)[C@@H](C(=O)C=C4[C@@H]5C[C@@](C)(C(=O)O)CC[C@]5(C)CC[C@]43C)[C@@]2(C)CC[C@@H]1O`, the Potency entry in test [1], in test [2], in test [3], in test [4], in test [5] and in test [6] was “inactive” in each case. Moreover, the Potency result in [7], in test [17], in test [9], in [10], in test [18] and in test [13] was “inactive” throughout. Also, the Potency result in [14], in test [15] and in test [19] was “inactive” in each case.

In the case of `CN(C)CCOc1cc(-c2cn[nH]c2)ccc1NC(=O)C1COc2ccccc2O1` (stereo unspecified), the Potency result in test [1], in test [2], in [5], in test [16], in test [6] and in test [9] was “inactive” each time. For the same compound, the Potency entry in [10], in test [11], in test [18], in test [14] and in [15] was “inactive” throughout. The Potency was 18.7 µM (active) in test [3], 2.96 µM (active) in test [7], 10.8 µM (active) in [17] and 9.35 µM (active) in [8].

Regarding `Cc1nc2c([nH]1)CCN(C(=O)c1ccc(NC(=O)c3ccccc3-c3ccccc3)cc1)c1ccccc1-2`, the Potency entry in test [1], in test [2], in test [3], in [5], in test [16] and in [6] was “inactive” each time. The Potency result in test [7], in test [17], in [8], in test [9], in test [11] and in test [18] was “inactive” in each case. For the same compound, the Potency entry in test [13], in [14], in test [15] and in [19] was “inactive” throughout.

`CCC[C@@H](NC(=O)[C@@H]1[C@H]2CCC[C@@H]2CN1C(=O)[C@@H](NC(=O)[C@@H](NC(=O)c1cnccn1)C1CCCCC1)C(C)(C)C)C(=O)C(=O)NC1CC1`: the Potency result in test [1], in test [3], in test [16], in [6], in test [13] and in test [14] was “inactive” in each case. Moreover, the Potency entry in test [15] was “inactive”. Besides, the Potency in test [2] is 18.7 µM (active); in test [4] it was 23.5 µM (active).

As for `CN(C)CCN(Cc1ccc(Cl)cc1)c1ccccn1`, the Potency is 29.6 µM (active) in test [1], 18.7 µM (active) in test [3], 10.5 µM (active) in [4] and 14.8 µM (active) in [8]. Moreover, the Potency entry in test [2], in test [5], in [6], in [7], in test [10] and in test [11] was “inactive” throughout. Further, the Potency entry in test [13], in test [14] and in [15] was “inactive” each time.

Take `Fc1ccc(CNc2ncnc3ccc(F)cc23)cc1`: the Potency in test [1] is 7.43 µM (active); in test [3] it was 9.35 µM (active); in [4], 16.6 µM (active); in test [10], 4.32 µM (active); in [12], 6.85 µM (active). Further, the Potency entry in [2], in test [6], in test [8], in test [13] and in test [14] was “inactive” throughout.

In the case of `Cc1cnc(Nc2cccc(CN3CCOCC3)c2)nc1Nc1cccc(S(=O)(=O)NC(C)(C)C)c1`, the Potency in test [1] was 14.8 µM (active); in test [2], 4.18 µM (active); in test [3], 5.9 µM (active); in [4] it was 2.64 µM (active); in test [6] it was 14.8 µM (active); in [7], 5.26 µM (active). Besides, the Potency in test [8] was 8.33 µM (active); in [9], 1.48 µM (active); in test [10], 13.7 µM (active); in [11] it was 8.33 µM (active); in test [12], 3.43 µM (active); in test [18], 13.2 µM (active). For the same compound, the Potency in test [13] is 7.43 µM (active); in test [15] it was 8.33 µM (active); in test [19], 6.62 µM (active).
